Unmarked numbers belong to inactive results. The rule behind the calls is not given here.

This assay deals with Pantothenate synthetase (Mycobacterium tuberculosis (strain ATCC 25618 / H37Rv)) (UniProt P9WIL5). The assay is described as follows: Recombinant Mtb pantothenate synthetase (PanC) inhibitors, coupled enzyme, confirmatory (AID 375).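 Note: 0% = full reaction with vehicle and 100% = no enzyme background.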 The following applies: coupled enzyme assay; at 10 µM, stronger effect = higher value.
Sequence of Pantothenate synthetase (Mycobacterium tuberculosis (strain ATCC 25618 / H37Rv)) (P9WIL5 whole entry, looked up): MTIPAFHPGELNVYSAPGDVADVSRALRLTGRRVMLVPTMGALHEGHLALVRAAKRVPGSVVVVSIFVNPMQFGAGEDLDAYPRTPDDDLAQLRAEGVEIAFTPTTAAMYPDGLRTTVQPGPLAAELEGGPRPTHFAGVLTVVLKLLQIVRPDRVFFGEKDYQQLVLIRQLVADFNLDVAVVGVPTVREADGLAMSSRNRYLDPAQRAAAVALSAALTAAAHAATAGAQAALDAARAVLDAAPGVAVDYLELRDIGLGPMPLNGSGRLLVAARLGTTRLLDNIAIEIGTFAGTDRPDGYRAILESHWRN
Take `c1ccc(-n2c(Sc3cnccn3)nnc2-c2cccs2)cc1`: the inhibition is 0%.
As for `COC(=O)c1ccccc1S(=O)(=O)N(CCCO)Cc1cc2c(C)ccc(C)c2[nH]c1=O`, the inhibition was 2%.
In the case of `CC1(C)CC(=O)CC(C)(C)N1OC(=O)c1ccccn1`, the inhibition is 0%.
In the case of `COCCNC(=O)C(c1ccncc1)N(C(=O)Cn1nnc2ccccc21)c1ccc(OC)cc1` (stereo not given), the inhibition was 0%.
The same measure for `CCn1cc(SCC(=O)Nc2cc(C)on2)c2ccccc21`: 0%; for `COC(=O)Cn1c(CN2CCN(c3ccccc3F)CC2)nc2c1c(=O)n(C)c(=O)n2C`: 0%; for `COc1ccc2c(c1)CCc1cc(C(=O)N3CCN(c4ccc(N5CCOCC5)nn4)CC3)sc1-2`: 2%.
As to `CCc1ccccc1NC(=O)CCc1nc(-c2ccc(C)cc2)no1`, the inhibition is 0%.
On to `CC1CCc2nc(NC(=O)CN3CCN(Cc4ccc5c(c4)OCO5)CC3)sc2C1` (stereo not given), for which the inhibition is 0%.
`COc1ccccc1OCC(O)COC(N)=O` (stereo not given): the inhibition is 6%.
With `COc1ccc(CN(C)CC(=O)c2c(N)n(Cc3ccccc3)c(=O)n(C)c2=O)c(OC)c1`, the inhibition is 0%.
The value for `Oc1c(Cl)cc(Cl)cc1CNc1ccc(Br)cn1` was 4%; that for `COc1ccc(S(=O)(=O)N2CCN(CC(=O)Nc3ccc(F)c(F)c3)CC2)cc1` was 7%; that for `COc1ccccc1N1C(=O)c2ccccc2NC1c1ccncc1` (stereo not given) was 3%.
The value for `Cc1nnc(SCC(=O)Nc2ccc(Br)cn2)[nH]c1=O` was 1%.
Regarding `NC(=O)c1sc2nc3c(c(-c4ccco4)c2c1N)CCC3`, the inhibition was 0%.
The value for `Cc1onc(-c2ccccc2)c1C(=O)Nc1ccc(S(=O)(=O)N2CCCCC2)cc1` was 0%.
For `Cc1nc2ncnn2c(Nc2ccc3c(c2)OCCO3)c1C`, the inhibition is 3%.
In the case of `Cc1nnc2c3ccccc3c(-c3ccccc3)nn12`, the inhibition is 0%.
The same measure for `Cc1ccc2cc3cc(C(=O)NCCN4CCOCC4)oc3nc2c1`: 4%; for `O=C(O)Cn1nc2ccccc2n1`: 0%.
The same measure for `COc1ccc(N(CC(=O)N2c3ccccc3CC2C)S(=O)(=O)c2c(C)noc2C)cc1` (stereo not given): 7%; for `O=C(CSc1nnc(-c2cnccn2)n1Cc1ccco1)c1ccc(Cl)cc1`: 0%.
The value for `CCOC(=O)C1(c2ccccc2)NC(c2ccc(N(C)C)cc2)C2C(=O)N(C)C(=O)C21` (stereo not given) was 0%; that for `Cc1nnc(SCCn2c(N3CC(C)CC(C)C3)nc3c2c(=O)n(C)c(=O)n3C)s1` (stereo not given) was 0%; that for `CCC(C)NC(=O)c1cn(CC)c2ccc(S(=O)(=O)N(C)C)cc2c1=O` (stereo not given) was 0%.
As to `CN(C)c1ccc(/C=C/c2ccncc2)cc1`, the inhibition is 1%.
`CN(CCNC(=O)c1ccc(N2CCCC2=O)cc1)CCc1ccccc1`: the inhibition is 0%.
In the case of `CCOC(=O)c1ccc(NC(=O)CSc2n[nH]c(-c3ccncc3)n2)cc1`, the inhibition is 5%.
On to `CCCCCc1c(O)c2ccccc2[nH]c1=O`, for which the inhibition was 0%.
The same measure for `CCc1cc2c(=O)c(-c3cscn3)coc2cc1O`: 0%; for `COc1ccccc1NC(=O)c1ccc(NC(=O)CSc2nnnn2C)cc1`: 1%.
The same measure for `c1ccc2c(c1)CCCC2C1=NCCN1` (stereo not given): 0%.
Regarding `O=C(Nc1ccc(Cl)cc1C(=O)Nc1ccncc1)c1ccco1`, the inhibition is 4%.
As to `N#CC1=C(N)OC2=C(C(=O)CCC2)C1CCc1ccccc1` (stereo not given), the inhibition was 1%.
On to `COc1ccc(-n2c(SCc3ccc(C#N)cc3)nnc2-c2ccccn2)cc1`, for which the inhibition was 0%.
As for `Cc1cc(NC(=O)CCC(=O)N(c2cccnc2)C(C(=O)NC2CCCC2)c2ccccc2F)no1` (stereo not given), the inhibition was 0%.
For the compound `Cc1cc(C)cc(NC(=O)N2CCC(c3nc4ccccc4o3)CC2)c1`, the inhibition was 7%.
The same measure for `O=C(CSC1=NC(=O)C(Cc2ccccc2)C(=O)N1)NC1CCCCC1` (stereo not given): 0%; for `CCOC(=O)c1sc(NC(=O)CSc2nnc(-c3ccc(OC)cc3)n2CCOC)nc1C`: 6%.

One may read the inhibition as the change of the read-out against control, counted positive when it falls.

For the origin of these results see PubChem BioAssay.
